In the library only some 28% were active in any assay of this set; here they are far more common.
CD11b adhes inh – blocks human CD11b/CD18 adhesion to fibrinogen | 0.54% of 93,000 active | K562 CD11b/CD18 adhesion to fibrinogen, ATPlite luminescence; Mn2+ added to activate the integrin | P05107+P11215 | inhibition, % at 10 µM;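 active means primary inhibition of 50% or more at 10 µM, then 40% or more on retest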
CD11b adhes enh – enhancers of human CD11b/CD18 binding to fibrinogen; P05107+P11215; AID 1499; K562 CD11b/CD18 adhesion to fibrinogen, ATPlite luminescence; activation, % at 10 µM; 0.07% of 93,000 active;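 active means 10 µM primary screen giving 50% or more activity, confirmed by 40% or more on retest at that dose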
CYP2C19 inh – human CYP2C19 inhibition. P33261. CYP2C19 Supersomes, luciferin-H EGE luminescence, 30 min. inhibition, % at 5 µM. 21% of 96,000 active. AID 778;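 active means CYP2C19 inhibition above a set limit at 5 µM in the primary screen, cut at about 50% in these data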;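 further: plate controls were negative control wells for no effect and 2.5 mM tranylcypromine positive control for full effect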
CYP2C9 inhib – human CYP2C9 inhibition | CYP2C9 Supersomes, luciferin-H conversion, luminescence | AID 777 | inhibition, % at 5 µM | P11712 | 20% of 96,000 active;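 active means blocking of liver enzyme CYP2C9 beyond about 50% at 5 µM, limit read from the data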
Target sequence (P11712 whole entry, looked up): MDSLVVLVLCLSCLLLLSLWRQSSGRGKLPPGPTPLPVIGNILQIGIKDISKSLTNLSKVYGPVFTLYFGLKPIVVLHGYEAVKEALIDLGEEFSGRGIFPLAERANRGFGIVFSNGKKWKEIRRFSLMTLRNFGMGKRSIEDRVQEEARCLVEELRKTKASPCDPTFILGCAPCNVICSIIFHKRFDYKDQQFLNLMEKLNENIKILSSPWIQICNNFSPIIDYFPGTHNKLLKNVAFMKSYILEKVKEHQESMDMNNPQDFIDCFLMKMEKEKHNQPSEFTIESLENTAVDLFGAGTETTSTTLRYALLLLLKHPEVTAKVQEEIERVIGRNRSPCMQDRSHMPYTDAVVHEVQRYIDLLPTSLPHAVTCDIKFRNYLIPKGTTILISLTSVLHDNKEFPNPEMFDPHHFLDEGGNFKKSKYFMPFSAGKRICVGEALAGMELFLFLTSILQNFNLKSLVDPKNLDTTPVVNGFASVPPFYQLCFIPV
CYP2C9 activ – CYP2C9 (human) activation; P11712; recombinant CYP2C9, luciferin-H conversion, luminescence; stronger effect = higher value; factor 1 = untreated enzyme, 0 = blocked; activation factor at 5 µM; 1.4% of 96,000 active;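 active means activation factor of 2 or more for CYP2C9 at a 5 µM dose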;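 further: 0 = sulfaphenazole-blocked wells and 1 = vehicle-only wells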
CYP2C19 activ – increases human CYP2C19 enzyme activity. P33261. 96,000 tested, under 10 active. activation factor at 5 µM. AID 1025. recombinant CYP2C19, luciferin-H EGE luminescence; stronger effect = higher value; 0 = fully inhibited enzyme, 1 = untreated enzyme;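 active means activation factor of at least 2 at 5 µM in the primary screen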;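 further: 0 = wells with 2.5 mM tranylcypromine and 1 = vehicle-only wells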
* = called active by the depositor.

How did O=C(/C=C/c1ccccc1)N/C(=C/c1ccccc1)C(=O)N1CCCCC1 do in these assays?
CD11b adhes inh: 20.9; CD11b adhes enh: -4.8; CYP2C19 inh: -11.7; CYP2C9 inhib: 14.4; CYP2C9 activ: 0.9; CYP2C19 activ: 1.1

What do the screens show for `Cc1ccc2c(c1)C(O)(CC(=O)c1ccc3c(c1)OCO3)C(=O)N2` (centres undefined)?
CD11b adhes inh: -26.4; CD11b adhes enh: -1.7; CYP2C19 inh: 58.4*; CYP2C9 inhib: 21.6; CYP2C9 activ: 0.8; CYP2C19 activ: 0.4

Results for O=C1C2=C(Nc3ccccc3SC2c2ccco2)c2ccccc21 (centres undefined) ?
CD11b adhes inh: 33.6; CD11b adhes enh: -0.2; CYP2C19 inh: 18.7; CYP2C9 inhib: 78.1*; CYP2C9 activ: 0.2; CYP2C19 activ: 0.8

How did CN(C)C(=O)COc1ccc2ccc(=O)oc2c1 do in these assays?
CD11b adhes inh: -11.5; CD11b adhes enh: -2.7; CYP2C19 inh: -4.0; CYP2C9 inhib: -16.2; CYP2C9 activ: 1.2; CYP2C19 activ: 1

How did O=C(CSc1ccc2nnc(-c3ccncc3)n2n1)N1CCc2ccccc21 do in these assays?
CD11b adhes inh: -23.9; CD11b adhes enh: -2.8; CYP2C19 inh: -6.1; CYP2C9 inhib: 50.4*; CYP2C9 activ: 0.5; CYP2C19 activ: 1.1

Results for Cc1ccc(C)c(N(CC(=O)NCc2ccc3c(c2)OCO3)C(=O)CCC(=O)Nc2ccccn2)c1 ?
CD11b adhes inh: 2.2; CD11b adhes enh: 0.8; CYP2C19 inh: 63.1*; CYP2C9 inhib: 50.4*; CYP2C9 activ: 0.5; CYP2C19 activ: 0.4

What do the screens show for `CCOC(=O)N1CCC(NC(=O)CN(C)S(=O)(=O)c2cc3c(cc2Cl)NC(=O)CO3)CC1`?
CD11b adhes inh: -6.3; CD11b adhes enh: -3.9; CYP2C19 inh: -3.9; CYP2C9 inhib: 56.4*; CYP2C9 activ: 0.4; CYP2C19 activ: 1

How did COc1cc(C2C(C#N)=C(N)Oc3cc(O)ccc32)cc2c1OCO2 (centres undefined) do in these assays?
CD11b adhes inh: -7.5; CD11b adhes enh: -2.5; CYP2C19 inh: 92.8*; CYP2C9 inhib: 91.3*; CYP2C9 activ: 0.1; CYP2C19 activ: 0.1

What do the screens show for `CC(C)COc1ccc2[nH]c3c(c2c1)CCCC3=O`?
CD11b adhes inh: -13.9; CD11b adhes enh: 6.1; CYP2C19 inh: 11.7; CYP2C9 inhib: -1.3; CYP2C9 activ: 1; CYP2C19 activ: 0.9

How did O=c1c(/C=N/O)c(Nc2ccccc2)nc2ccccn12 do in these assays?
CD11b adhes inh: -8.2; CD11b adhes enh: -1.0; CYP2C19 inh: 19.5; CYP2C9 inhib: 50.1*; CYP2C9 activ: 0.5; CYP2C19 activ: 0.8

Results for O=C1OCCC1Sc1nc2ccccc2n1Cc1ccccc1 (centres undefined) ?
CD11b adhes inh: 13.3; CD11b adhes enh: 0.9; CYP2C19 inh: 81.9*; CYP2C9 inhib: 54.8*; CYP2C9 activ: 0.5; CYP2C19 activ: 0.2

What do the screens show for `O=C1N(Cc2ccccc2F)c2ccccc2C12OCCCO2`?
CD11b adhes inh: 0.3; CD11b adhes enh: 4.5; CYP2C19 inh: 57.3*; CYP2C9 inhib: -38.8; CYP2C9 activ: 1.4; CYP2C19 activ: 0.4

How did CCOP(=O)(OCC)c1nc(/C=C/c2ccccc2)oc1NCc1ccc(OC)cc1 do in these assays?
CD11b adhes inh: -33.6; CD11b adhes enh: 6.7; CYP2C19 inh: 97.8*; CYP2C9 inhib: 78.4*; CYP2C9 activ: 0.2; CYP2C19 activ: 0

How did COc1cc(NC(=O)Nc2cccc(C(C)=O)c2)cc(OC)c1OC do in these assays?
CD11b adhes inh: -4.2; CD11b adhes enh: 1.5; CYP2C19 inh: 17.9; CYP2C9 inhib: 21.3; CYP2C9 activ: 0.8; CYP2C19 activ: 0.8

How did CCOc1ccc2nc(NC3=NC(C)(C)C=C(C)N3)nc(C)c2c1 do in these assays?
CD11b adhes inh: 5.8; CD11b adhes enh: 0.0; CYP2C19 inh: 49.1; CYP2C9 inhib: 72.5*; CYP2C9 activ: 0.3; CYP2C19 activ: 0.5

What do the screens show for `O=S(=O)(c1ccc2nc(COc3ccccc3)[nH]c2c1)N1CCOCC1`?
CD11b adhes inh: -4.5; CD11b adhes enh: -2.6; CYP2C19 inh: -19.3; CYP2C9 inhib: -7.8; CYP2C9 activ: 1.1; CYP2C19 activ: 1.2

Results for O=C(CCn1cccc1)Nc1cccc(F)c1 ?
CD11b adhes inh: -0.9; CD11b adhes enh: -2.1; CYP2C19 inh: 50.0*; CYP2C9 inhib: 7.2; CYP2C9 activ: 0.9; CYP2C19 activ: 0.5

What do the screens show for `CCn1c2ccccc2c2cc(NC(=O)c3cc(OC)c(OC)c(OC)c3)ccc21`?
CYP2C19 inh: 49.3; CYP2C9 inhib: 36.1; CYP2C9 activ: 0.6; CYP2C19 activ: 0.5

Results for CCNC(=S)N1CCC(c2nc3ccccc3s2)CC1 ?
CYP2C19 inh: 83.8*; CYP2C9 inhib: 38.9; CYP2C9 activ: 0.6; CYP2C19 activ: 0.2

What do the screens show for `COc1cc(C2C(C#N)=C(N)OC3=C2C(=O)CC(C)(C)C3)c([N+](=O)[O-])cc1OC` (centres undefined)?
CYP2C19 inh: -5.3; CYP2C9 inhib: 9.3; CYP2C9 activ: 0.9; CYP2C19 activ: 1.1

What do the screens show for `O=c1[nH]c2cc3c(cc2cc1CN(Cc1nnnn1CC1CCCO1)C1CCCC1)OCO3` (centres undefined)?
CD11b adhes inh: -2.9; CD11b adhes enh: 0.9; CYP2C19 inh: 24.7; CYP2C9 inhib: -8.3; CYP2C9 activ: 1.1; CYP2C19 activ: 0.8

How did N#Cc1c(C(F)(F)F)cc(C2CC2)[nH]c1=O do in these assays?
CD11b adhes inh: -7.5; CD11b adhes enh: -1.9; CYP2C19 inh: -1.2; CYP2C9 inhib: -14.0; CYP2C9 activ: 1.1; CYP2C19 activ: 1

Results for O=[N+]([O-])c1ccccc1/C=C/C=N/n1c(-c2ccc(Cl)cc2)n[nH]c1=S ?
CD11b adhes inh: -6.2; CD11b adhes enh: 15.4; CYP2C19 inh: 8.3; CYP2C9 inhib: 57.5*; CYP2C9 activ: 0.4; CYP2C19 activ: 0.9

Results for CCSc1nnc(NC(=O)c2cccc(OCc3c(C)noc3C)c2)s1 ?
CD11b adhes inh: -4.1; CD11b adhes enh: -4.5; CYP2C19 inh: 88.1*; CYP2C9 inhib: 86.3*; CYP2C9 activ: 0.1; CYP2C19 activ: 0.1

What do the screens show for `COc1ccc(N(CC(=O)N2CCCCC2)S(=O)(=O)c2c(C)nn(C)c2C)cc1`?
CD11b adhes inh: 1.7; CD11b adhes enh: 2.5; CYP2C19 inh: 27.5; CYP2C9 inhib: -2.2; CYP2C9 activ: 1; CYP2C19 activ: 0.7
